FBPA coupling cs: counter-screen for Giardia aldolase inhibitors: coupling enzyme system; 0.67% of 290,000 active; coupling enzyme system counterscreen, AmpLite Red fluorescence; AID 2472; activity change, negative = inhibition, % at 58.2 µM, hits read low; in the data active means activity change below about -30%; further: on the % scale 0 is the no-effect control and ±100 the full control effect
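Coupling enzymes only (glyceraldehyde-3-phosphate) + compound, at 57.5 uM final, 10 min RT; add substrate/coupling/AmpLite Red mix, 20 min RT; fluorescence ex 525/em 598 nm. Actives flag coupling-system interference.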
gsp agonist: activates gsp, the McCune-Albright syndrome mutation | Potency, µM (series often up to 76.9 µM), for the others: at the top dose activation (cAMP increase), usual class: activators | 0.13% of 340,000 active | gsp mutant cells, cAMP HTRF, 30 min; active means well fitted activation curve with a large enough effect; inconclusive means small, poorly fitted or top-dose-only effect, or another doubt; inactive means no such curve, though single readings can be large or run the other way; cell line not stated here;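 further: phosphodiesterase inhibitor Ro 20-1724 added with compounds to block cAMP breakdown; potency means the concentration at half of the fitted maximal effect; nearly all actives have a fitted effect of over 60% in size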
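Cells stably selected in G418 were plated at 2000/well, grown 16-24 hr, then given compounds in DMSO with the PDE inhibitor […] (300 uM solution added) for 30 min at 37C; cAMP was read by HTRF.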
RXFP1 antagonist: antagonists of human relaxin receptor RXFP1; Q9HBX9; HEK293-RXFP1, relaxin-stimulated cAMP HTRF, 30 min; hits give low values; activity change, negative = inhibition, % at 57.5 µM; 0.59% of 350,000 active;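 active means activity change of -60% or lower, but not beyond a set lower limit; inconclusive means change between -60% and -40%, or beyond the set limit; inactive means change above -40%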; further: on the % scale 0 is the no-effect control and ±100 the full control effect
Target sequence (Q9HBX9 whole entry, looked up): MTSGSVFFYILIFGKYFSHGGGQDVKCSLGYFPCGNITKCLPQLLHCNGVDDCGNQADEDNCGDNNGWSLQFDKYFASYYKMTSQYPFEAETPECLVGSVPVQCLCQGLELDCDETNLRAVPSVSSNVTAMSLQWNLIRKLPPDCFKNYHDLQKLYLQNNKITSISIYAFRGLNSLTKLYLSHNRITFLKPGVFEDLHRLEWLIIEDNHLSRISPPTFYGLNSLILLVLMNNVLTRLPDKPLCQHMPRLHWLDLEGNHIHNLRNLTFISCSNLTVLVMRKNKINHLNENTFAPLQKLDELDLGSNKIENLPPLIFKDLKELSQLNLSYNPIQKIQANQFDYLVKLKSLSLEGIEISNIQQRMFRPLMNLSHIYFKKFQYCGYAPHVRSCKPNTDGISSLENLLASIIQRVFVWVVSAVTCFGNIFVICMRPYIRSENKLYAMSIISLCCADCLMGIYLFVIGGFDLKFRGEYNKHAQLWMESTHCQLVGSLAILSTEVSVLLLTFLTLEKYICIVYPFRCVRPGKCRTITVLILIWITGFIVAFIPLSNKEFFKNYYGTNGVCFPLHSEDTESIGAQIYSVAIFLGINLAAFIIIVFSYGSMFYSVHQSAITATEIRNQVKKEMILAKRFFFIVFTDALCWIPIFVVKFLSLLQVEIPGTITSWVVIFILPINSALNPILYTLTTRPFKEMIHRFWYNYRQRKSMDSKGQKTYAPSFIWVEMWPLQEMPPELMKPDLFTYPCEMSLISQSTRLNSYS
RXFP1 agonist: activates the human relaxin receptor RXFP1 | Q9HBX9 | HEK293T-RXFP1 cAMP TR-FRET, 30 min; response scale: percent of porcine relaxin response, buffer zero | Potency, µM (doses to about 57.5 µM), without a hit: top-dose activation, most hits filed as activators | 0.3% of 370,000 active; active means well fitted activation curve with a large enough effect; inconclusive means small, poorly fitted or top-dose-only effect; further: potency means the concentration at half of the fitted maximal effect; on the % scale 0 is the no-effect control and ±100 the full control effect; nearly all actives have a fitted effect of over 60% in size
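cAMP rise read by TR-FRET after 30 min, 37C compound exposure (up to 58 uM) in RXFP1-transfected HEK293 cells with Ro 20174 present. EC50 from Hill-equation fits, with 29 nM porcine relaxin as 100% and buffer as basal.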
gsp antagonist: gsp mutant antagonism; Potency, µM (top dose mostly 76.9 µM), for inactives: at the top dose activity change, negative = inhibition, actives largely listed as inhibitors; AID 624288; 0.4% of 340,000 active; gsp-mutant cells, cAMP HTRF, 30 min; calls by dose curve; cell line not stated here;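 further: intracellular cAMP measured with PDE inhibitor Ro 20-1724 present during compound exposure; potency means the concentration at half of the fitted maximal effect; on the % scale 0 is the no-effect control and ±100 the full control effect; nearly all actives have a fitted effect of over 65% in size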
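HTRF cAMP read-out (cAMP-d2 plus anti-cAMP antibody-K in lysis buffer, 30 min RT). Before lysis, cells are exposed to compounds with […] for 30 min at 37C in DPBS containing Ca/Mg, BSA and Tween 20.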
Giardia kill: Giardia lamblia killing; Giardia lamblia trophozoite viability; activity change, % at 7.66 µM, hits read low; 0.15% of 340,000 active; in the data active means activity change below about -80%; inconclusive means between about -30% and that limit;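 further: parasites exposed to compound for two days anaerobically before the ATP read; on the % scale 0 is the no-effect control and ±100 the full control effect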
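Media and compound were dispensed first, then trophozoites at 100 cells/well; plates sat 48 hrs at 37 deg C without oxygen before ATP luminescence reagent was added and read after 15-30 min at room temperature.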
The depositor's hits bear a star; ? = inconclusive; nt = no result shown; [ ] = remark or other dose. Shown are actives, neighbours in structure and some others; about 1.6% of the full set was active somewhere.

SMILES	FBPA coupling cs	gsp agonist	RXFP1 antagonist	RXFP1 agonist	gsp antagonist	Giardia kill
CCCCCCCC/C=C/C(=O)O	nt	nt	-22	nt	nt	nt
CC(=O)N(c1onc(C)c1C)S(=O)(=O)c1ccc(N)cc1	nt	nt	-11	nt	nt	nt
COc1cc(OC)c(-c2c3cc(O)c(=O)cc-3oc3cc(O)c(O)cc23)cc1OC	-17	16%	4	3%	7%	-14
Cc1nc2c(C(=O)NCCc3ccc(Cl)cc3)c[nH]n2c(=O)c1Cc1ccccc1F	nt	nt	nt	5%	nt	nt
CCCCc1ccc(NC(=O)CSc2nc(=O)n(CCN(C)C)c3c2CCC3)cc1	nt	16%[15.4 µM]	-85*	0%	-8%	-15
CCN(CC)S(=O)(=O)c1ccc2c(c1)N(CC(=O)NCC1CCCO1)C(=O)CO2 (stereo not given)	nt	?	16	11%	7%	-7
CC1=C/C(=C(/c2cc(C)c(O)c(Br)c2)c2ccccc2S(=O)(=O)O)C=C(Br)C1=O	-19	-161%	?	-37%	20µM*	9
O=C1Nc2ccc(Br)cc2/C1=C/C(=O)c1ccccc1	nt	10%	-82*	nt	-4%	-8
CCOC(=O)c1sc(SCC(=O)Nc2ccc(N(C)C)cc2)nc1N	-1	-1%	0	3%	28µM*	-8
COc1cc(NC(C)=O)c2ncccc2c1[N+](=O)[O-]	-66*	-1%[15.4 µM]	-11	-2%	-4%	1
CCOC(=O)CN1CCCC1=O	nt	nt	3	nt	nt	nt
Cc1cc(Cl)ccc1OCC(=O)NNC(=O)C1CCN(c2ncnc3sc(C)c(C)c23)CC1	nt	17%	-20	0%	35µM*	-9
O=C(Nc1ccccc1)Nc1cc(Cl)cc(Cl)c1	1	0%	-21	-1%	?	-17
CC(=O)c1ccc(C2CC34CNS(=O)(=O)C3CC2O4)cc1 (stereo not given)	6	nt	nt	nt	nt	3
CN(C)CCCNc1cc(N2CCN(C3CCCCC3)CC2)c2noc3c2c1C(=O)c1ccccc1-3	nt	nt	?	0%	nt	nt
COc1cccc(NC(=O)Nc2nc(SC(C)(C)C)ns2)c1	-1	-44%	-33	1%	40µM*	48
Oc1ccc(Nc2nnc(-c3ccc(O)cc3)c3ccccc23)cc1	-3	-18%[15.4 µM]	-37	1%	-19%	18
Nc1nc(N)c(-c2cccc(C(F)(F)F)c2)c(Cc2cccc(C(F)(F)F)c2)n1	nt	3%	-93*	nt	2%	-14
CCOC(=O)/C(C#N)=C\c1c(OCC)n(CC)c2ccccc12	0	-3%[15.4 µM]	-13	-1%	25µM*	-2
Cc1cc(/C=C(\C#N)C(=O)Nc2ccccc2)c(C)n1-c1ccc(C(=O)O)cc1	7	-39%	-4	3%	?	8
Cc1ccc(N=Cc2cc3c(cc2O)OC(N)=C(C#N)C3c2ccccc2)cc1 (stereo not given)	0	-14%	-69*	0%	?	7
O=S(=O)(Nc1cccc2ccccc12)c1cccc2ccccc12	nt	nt	nt	nt	nt	3
NC(=S)NNc1cccc2cccnc12	-36*	1%[15.4 µM]	-19	-1%	-1%	-6
COC(=O)c1ccc([C@H]2Nc3ccc(S(=O)(=O)Nc4cccc(C)c4)cc3[C@H]3C=CC[C@H]32)cc1	nt	nt	-70*	3%	nt	nt
COc1ccc(C)cc1NC(=O)c1cccc(-c2ccc(OC(C)=O)cc2)c1	-4	6%[15.4 µM]	-4	5%	25µM*	-1
SMILES	FBPA coupling cs	gsp agonist	RXFP1 antagonist	RXFP1 agonist	gsp antagonist	Giardia kill
O=C1Cc2ccccc2C(=O)N1OCc1ccc(Cl)cc1	-42*	-15%[15.4 µM]	-18	2%	5%	0
COc1cc2[nH]c(=S)nc(NCCc3ccc(S(N)(=O)=O)cc3)c2cc1OC	-2	13µM*	3	?	-3%	-2
Cc1cnc2c3c(cc(Cl)c2c1)-c1ccccc1S(=O)(=O)N3	nt	nt	nt	nt	nt	-1
CCn1ccc2cc(OC)ccc2c1=S	-83*	?	10	17%	28%	-4
COc1ccccc1NC(=O)Cn1c(C)cc(=O)c2cccc(OC)c21	5	1%[15.4 µM]	-11	1%	28µM*	3
Cc1cc(=O)n(Cc2ccc(Cl)cc2)c2c1c(C)nn2-c1ccccc1	nt	nt	-5	-1%	nt	nt
Cc1ccc(S(=O)(=O)N2CCN(c3nc(-c4cncnc4)nc4ccccc34)CC2)cc1	nt	nt	nt	nt	nt	17
Cc1c(/C=N\NC(=O)C2(C)CC2(Cl)Cl)cnn1C (stereo not given)	1	-18%	nt	4%	6%	33
O=C(CNC(=O)c1cccc(F)c1)OCc1cc(=O)n2cc(Br)ccc2n1	2	?	nt	?	3%	16
O=C(Nc1ccccn1)c1cc(-c2cccnc2)nc2ccc(Br)cc12	0	40µM*	47	18%	13%	12
Cc1ccc(C(=O)c2coc3c2C(=O)C(=O)c2ccccc2-3)cc1	-79*	-36%	5	2%	5%	-18
CSc1ccc(CCNC(=O)C2CCCN(S(=O)(=O)N(C)c3ccc(F)cc3)C2)cc1 (stereo not given)	nt	nt	-23	4%	nt	nt
COc1cc2[nH]c3c(Cl)ncnc3c2cc1OC	-43*	24%	nt	16%	-9%	-1
CC1CN(C(=O)Nc2ccc(C(=O)NCCc3ccc(Cl)cc3)cc2)c2ccccc2S1 (stereo not given)	nt	nt	-4	-1%	nt	nt
COc1cc2c(cc1OC)C(COc1ccc(F)cc1)N(C(=O)c1cccc(F)c1)CC2 (stereo not given)	nt	nt	nt	2%	nt	nt
Cc1cccc(C)c1NC(=O)CN(C)C(=O)c1ccccc1OCc1ccc(F)cc1	nt	-15%	-10	2%	10%	8
COc1ccccc1N1CCN(C(=O)CCCCCn2c(=S)[nH]c3cc4c(cc3c2=O)OCO4)CC1	nt	12%	-78*	nt	nt	nt
CC(=O)Nc1c(S(=O)(=O)c2ccccc2)c2nc3ccccc3nc2n1Cc1ccccc1	0	13%	2	7%	?	2
COc1ccc2cc(CCNS(=O)(=O)c3ccc(C)cc3)c(=O)[nH]c2c1	nt	nt	nt	2%	nt	nt
CC(=O)N1CCc2c(sc(NC(=O)C3CCCN3S(=O)(=O)c3cccs3)c2C(N)=O)C1 (stereo not given)	nt	0%[15.4 µM]	0	1%	-6%	7
O=C(c1ccco1)c1coc2c1cc(O)c1ccccc12	-31*	26%	-11	4%	5%	?
Cc1ccc(SC2=C(Sc3ccc(C)cc3)C(=O)c3ccccc3C2=O)cc1	-30	-28%	-5	4%	-12%	21
Cc1ccc2c(c1)c1c(c(=O)n(-c3ccccc3C)c(=O)n1Cc1cccc(F)c1)n2C	nt	nt	nt	7%	nt	nt

Compound activity as filed in PubChem.
